# PubChem BioAssay
# Several values for one entry are separate records, joined by “and”; a condition that tells them apart may be missing. Equal entries are not always repeated. Results filed as inconclusive are left out. Activity calls are given as the source filed them. Rule as the data show it, unless noted: active = inhibition above about 80%; inactive = the rest.
# What was measured:
# [1] = growth inhibition of DIPG glioma cells, dose response, cell-based, JHH-DIPG-1, MIPE4.0, CellTiter-Glo, qHTS (AID 1347062; cut-off not given, nearly all actives have AC50 up to about 27 µM;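 as to AC50: cells exposed to compound for two days before readout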); settings: JHH-DIPG-1 viability, CellTiter-Glo ATP luminescence
# [2] = growth inhibition of DIPG glioma cells, dose response, cell-based, SU-DIPG-IV, MIPE4.0, CellTiter-Glo, qHTS (AID 1347063; cut-off not given, nearly all actives have AC50 up to about 30 µM;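 also: compound exposure lasted 48 hours before the viability readout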); settings: SU-DIPG-IV viability, CellTiter-Glo ATP luminescence
# [3] = growth inhibition of DIPG glioma cells, dose response, cell-based, SU-DIPG-XIII, MIPE5.0, CellTiter-Glo, qHTS (AID 1347064; cut-off not given, nearly all actives have AC50 up to about 23 µM;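 as to AC50: cells exposed to compound for 48 hours before the viability read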); settings: SU-DIPG-XIII viability, CellTiter-Glo ATP luminescence
# [4] = viability loss in pontine glioma line – cell-based, SU-DIPG-XXV, MIPE5.0, CellTiter-Glo, qHTS, dose response (AID 1347065; cut-off not given, nearly all actives have AC50 up to about 26 µM;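 also: cells exposed to compound for 48 hours before ATP readout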); settings: CellTiter-Glo ATP luminescence
# [5] = SU-DIPG-VI glioma cell viability, MIPE4.0 library, CellTiter-Glo luminescence, qHTS (AID 1347066; cut-off not given, nearly all actives have AC50 up to about 30 µM;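 also: cells exposed to compound for 48 hours before readout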); settings: CellTiter-Glo ATP luminescence
# [6] = JHH-DIPG-1 glioma cell viability, MIPE5.0 library, CellTiter-Glo luminescence, qHTS (AID 1347067; cut-off not given, nearly all actives have AC50 up to about 26 µM;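 also: cells exposed to compound for 48 hours before readout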); settings: JHH-DIPG-1 glioma viability, CellTiter-Glo ATP luminescence
# [7] = SU-DIPG-XXV glioma cell viability, MIPE5.0 library, qHTS (AID 1347068; cut-off not given, nearly all actives have IC50 up to about 30 µM)
# [8] = modifiers of HSF1 nuclear foci, imaging, Selleck Cancer Library (AID 1347162; in the data active = plate-normalised HSF1 focus index below about 0.46); settings: human cells, at 10 µM; SSMD: measured here: HSF1 foci SSMD mean; cell count: measured here: cell number; plate-normalised HSF1 focus index: stronger effect = lower value
# [9] = viability rescue of complex I mutant cybrids, primary screen, cell-based, galactose medium, ATP luminescence (AID 1645843;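 active = z-score of at least 1.8 in each of two replicates, scored against plate mean and spread of sample wells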;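 also: positive z means more ATP and so rescue of galactose-driven cybrid death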); settings: complex I mutant cybrid cells, 72 h, stronger effect = higher value
# [10] = molecular target: Mitogen-activated protein kinase 7 (Homo sapiens) (UniProt Q13164); experiment: ERK5 transactivation activators in reporter cells, primary screen, cell-based, HTS (AID 1508626;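 active = luciferase signal above three times the same-plate solvent-only control wells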;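 also: luciferase driven by Gal4-ERK5 fusion binding five Gal4 sites before minimal TATA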); settings: HeLa Gal4-ERK5 transactivation, 18 h, at 5 µM, stronger effect = higher value
# [11] = LFS_MB_1R medulloblastoma cell growth inhibition, synergistic combos for chromothripsis tumors, cisplatin or BGB combos (AID 1671452); settings: LFS_MB_1R medulloblastoma cells, stronger effect = higher value;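 also: cells exposed for 96 hours before readout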
# [12] = CRL2098 osteosarcoma cell growth inhibition, synergistic combos for chromothripsis tumors, BGB or cisplatin IC20 combos (AID 1671454); settings: CRL2098 osteosarcoma cells, drug combinations, stronger effect = higher value;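 also: cells exposed for 96 h before readout; 0% = vehicle DMSO and 100% = killing by high DMSO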
# [13] = HD-MB03 medulloblastoma cell growth inhibition, synergistic combos for chromothripsis tumors, BGB or cisplatin IC20 combos (AID 1671455; in the data active = inhibition above about 83%;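 also: 0% = vehicle DMSO and 100% = high DMSO as cytotoxic control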); settings: HD-MB03 medulloblastoma cells, stronger effect = higher value
# [14] = UWB1.289 ovarian carcinoma cell growth inhibition, synergistic combos for chromothripsis tumors, BGB or cisplatin combos (AID 1671456); settings: UWB1.289 ovarian carcinoma cells, stronger effect = higher value;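 also: cells exposed to compound for four days; 0% = vehicle DMSO and 100% = killing by high DMSO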
# [15] = LFS_MB_2R medulloblastoma cell growth inhibition, synergistic combos for chromothripsis tumors, cisplatin combos (AID 1671457); settings: LFS_MB_2R medulloblastoma cells, stronger effect = higher value;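 also: cells exposed to compound for four days before readout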
# [16] = UWB1.289_BRCA1 ovarian cancer growth, cell-based, BGB or cisplatin combinations (AID 1671459); settings: UWB1.289 BRCA1 ovarian carcinoma, drug combinations, stronger effect = higher value
# [17] = human astrocyte viability loss, single and combined drugs, cytotoxicity control for chromothriptic childhood tumor combination screen, cell-based, BGB or cisplatin IC20 combos (AID 1671460); settings: Human astrocytes, drug combinations, stronger effect = higher value;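 also: cells exposed to compounds for 96 hours before viability readout; 0% = vehicle and 100% = killing control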
# [18] = growth inhibition of BT084 medulloblastoma cells, cell-based, ICGC_MB145, cisplatin and BGB IC40 combos (AID 1671461); settings: drug combinations, stronger effect = higher value;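 also: cells exposed to drugs for 96 hours; 0% = vehicle DMSO and 100% = high DMSO full killing control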
# [19] = growth inhibition of RCMB18 medulloblastoma cells, cell-based, cisplatin and BGB IC40 combos (AID 1671462); settings: stronger effect = higher value;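 also: cells exposed to compound for four days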
# [20] = growth inhibition of CRL1545 osteosarcoma cells, cell-based, cisplatin and BGB IC20 combos (AID 1671464); settings: stronger effect = higher value;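 also: cells exposed to compound for 96 hours before readout; 0% = vehicle DMSO and 100% = high DMSO killing control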
# [21] = measured here: combination with BGB IC40, at 0.05 µM
# [22] = measured here: combination with cisplatin, at 0.5 µM
# [23] = measured here: combination with cisplatin, at 5 µM
# [24] = measured here: combination with BGB at IC20, at 0.5 µM
# [25] = measured here: combination with cisplatin at IC20, at 0.5 µM
# [26] = measured here: combo with BGB at IC20, at 0.5 µM
# [27] = measured here: combo with cisplatin at IC20, at 0.5 µM
# [28] = measured here: inhibition with BGB combination, at 0.05 µM
# [29] = measured here: inhibition with cisplatin combination, at 0.05 µM
# [30] = BGB combination, concentration series, at 5 µM
# [31] = cisplatin combination, concentration series, at 5 µM
# [32] = measured here: combo with BGB IC20, at 0.5 µM
# [33] = measured here: combo with cisplatin IC20, at 0.5 µM
# [34] = cisplatin combination, at 0.5 µM
# [35] = measured here: BGB IC40 combination 0.05 uM, at 0.05 µM
# [36] = measured here: BGB IC40 combination, at 0.05 µM
# [37] = measured here: with BGB IC20 combination, at 0.5 µM
# [38] = measured here: with cisplatin IC20 combination, at 0.5 µM
# Sequence of Mitogen-activated protein kinase 7 (Homo sapiens) (Q13164 whole entry, looked up, the tested form may be a part): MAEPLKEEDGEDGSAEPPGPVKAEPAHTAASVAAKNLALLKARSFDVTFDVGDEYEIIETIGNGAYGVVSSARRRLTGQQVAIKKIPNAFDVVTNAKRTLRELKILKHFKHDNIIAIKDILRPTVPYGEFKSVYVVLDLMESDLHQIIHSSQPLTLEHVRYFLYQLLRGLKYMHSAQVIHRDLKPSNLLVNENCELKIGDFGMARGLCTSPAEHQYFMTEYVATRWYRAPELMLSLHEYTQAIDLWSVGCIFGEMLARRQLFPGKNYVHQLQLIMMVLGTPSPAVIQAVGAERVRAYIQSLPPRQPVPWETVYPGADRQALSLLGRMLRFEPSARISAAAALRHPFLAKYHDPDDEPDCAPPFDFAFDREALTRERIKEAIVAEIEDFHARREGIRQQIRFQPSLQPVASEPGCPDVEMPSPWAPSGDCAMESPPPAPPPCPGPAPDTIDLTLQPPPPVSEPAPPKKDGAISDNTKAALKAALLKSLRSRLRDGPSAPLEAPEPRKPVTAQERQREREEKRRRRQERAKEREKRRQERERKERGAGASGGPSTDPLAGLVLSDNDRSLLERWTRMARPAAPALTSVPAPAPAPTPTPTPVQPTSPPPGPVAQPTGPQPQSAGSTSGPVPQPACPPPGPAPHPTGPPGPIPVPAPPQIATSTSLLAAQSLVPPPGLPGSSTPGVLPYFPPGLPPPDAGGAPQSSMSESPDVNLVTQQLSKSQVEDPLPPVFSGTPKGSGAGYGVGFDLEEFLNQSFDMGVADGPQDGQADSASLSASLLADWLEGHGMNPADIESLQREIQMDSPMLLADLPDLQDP
structure (smiles),measurement,setting,value
COc1cc2ncnc(Nc3ccc(F)c(Cl)c3)c2cc1OCCCN1CCOCC1,AC50,[1],19.1 µM (active)
same,AC50,[2],10.8 µM (active)
same,outcome,[3],inactive
same,outcome,[4],inactive
same,AC50,[5],38.2 µM (active)
same,outcome,[6],inactive
same,outcome,[7],inactive
same,SSMD,[8],-3.63
same,cell count,[8],5320
same,plate-normalised HSF1 focus index,[8],0.813 (inactive)
same,z-score,[9],-0.29 (inactive) and 0.3 (inactive)
CCCCCCCCCCCCCCCCCCCCCCO,outcome,[1],inactive
same,outcome,[2],inactive
same,outcome,[3],inactive
same,outcome,[4],inactive
same,outcome,[5],inactive
same,outcome,[6],inactive
same,outcome,[7],inactive
same,luciferase signal,[10],140 AU (inactive)
CNC1CCCN(c2c(F)cc3c(=O)c(C(=O)O)cn(C4CC4)c3c2OC)C1 (stereo not given),outcome,[1],inactive
same,outcome,[3],inactive
same,outcome,[4],inactive
same,outcome,[6],inactive
same,outcome,[7],inactive
same,inhibition,[11]; at 0.5 µM,-44.6% (inactive)
same,inhibition,[11]; [21],-12.2%
same,inhibition,[11]; [22],-60.6%
same,inhibition,[11]; [23],-26%
same,inhibition,[12]; at 0.5 µM,-81.1% (inactive)
same,inhibition,[12]; [24],-82.3%
same,inhibition,[12]; [25],-105%
same,inhibition,[13]; at 0.5 µM,-11% (inactive)
same,inhibition,[13]; [26],-20.4%
same,inhibition,[13]; [27],-17.8%
same,inhibition,[14]; at 0.5 µM,-14.8% (inactive)
same,inhibition,[14]; [28],-34.6%
same,inhibition,[14]; [29],0.742%
same,inhibition,[15]; at 0.5 µM,-13.2% (inactive)
same,inhibition,[15]; [22],-14.1%
same,inhibition,[15]; [23],-12.8%
same,inhibition,[16]; [30],-8.91%
same,inhibition,[16]; at 0.5 µM,-19.1% (inactive)
same,inhibition,[16]; [31],-12.5%
same,inhibition,[17]; at 0.5 µM,2.51% (inactive)
same,inhibition,[17]; [32],-0.992%
same,inhibition,[17]; [33],-5.96%
same,inhibition,[18]; at 0.5 µM,-3.94% (inactive)
same,inhibition,[18]; [34],-12.4%
same,inhibition,"[18]; cisplatin combination, at 5 µM",-20.7%
same,inhibition,[18]; [35],-4.46%
same,inhibition,"[18]; single agent, at 5 µM",-9.28%
same,inhibition,[19]; at 0.5 µM,-11% (inactive)
same,inhibition,"[19]; cisplatin combo, at 5 µM",-11%
same,inhibition,[19]; [36],-0.266%
same,inhibition,[19]; [22],-4.57%
same,inhibition,"[19]; single agent, at 5 µM",-28%
same,inhibition,[20]; at 0.5 µM,-47.5% (inactive)
same,inhibition,[20]; [37],-52.5%
same,inhibition,[20]; [38],-45%
same,inhibition,"[20]; single agent, at 0.05 µM",2.8%
same,inhibition,"[20]; single agent, at 5 µM",-16.1%
O=C(O)[C@H](O)[C@@H](O)[C@H](O[C@@H]1O[C@H](CO)[C@H](O)[C@H](O)[C@H]1O)[C@H](O)CO,outcome,[3],inactive
same,outcome,[4],inactive
same,outcome,[6],inactive
same,outcome,[7],inactive
CN1CCN(c2c(F)cc3c(=O)c(C(=O)O)cn4c3c2OCN4C)CC1,outcome,[1],inactive
same,outcome,[2],inactive
same,outcome,[5],inactive
same,inhibition,[11]; at 0.5 µM,-24.2% (inactive)
same,inhibition,[11]; [21],-29.1%
same,inhibition,[11]; [22],-7.67%
same,inhibition,[11]; [23],23.6%
same,inhibition,[12]; at 0.5 µM,-52.3% (inactive)
same,inhibition,[12]; [24],-51%
same,inhibition,[12]; [25],-59.8%
same,inhibition,[13]; at 0.5 µM,-2.64% (inactive)
same,inhibition,[13]; [26],4.92%
same,inhibition,[13]; [27],0.073%
same,inhibition,[14]; at 0.5 µM,-1.17% (inactive)
same,inhibition,[14]; [28],-15.9%
same,inhibition,[14]; [29],9.55%
same,inhibition,[15]; at 0.5 µM,-13.7% (inactive)
same,inhibition,[15]; [22],-20.3%
same,inhibition,[15]; [23],-60.6%
same,inhibition,[16]; [30],1.13%
same,inhibition,[16]; at 0.5 µM,0.06% (inactive)
same,inhibition,[16]; [31],8.22%
same,inhibition,[17]; at 0.5 µM,6.55% (inactive)
same,inhibition,[17]; [32],4.16%
same,inhibition,[17]; [33],12.5%
same,inhibition,[18]; at 0.5 µM,-6.03% (inactive)
same,inhibition,[18]; [34],-9.98%
same,inhibition,"[18]; cisplatin combination, at 5 µM",4.69%
same,inhibition,[18]; [35],6.42%
same,inhibition,"[18]; single agent, at 5 µM",-5.93%
same,inhibition,[19]; at 0.5 µM,-12.6% (inactive)
same,inhibition,"[19]; cisplatin combo, at 5 µM",-14.3%
same,inhibition,[19]; [36],-20.1%
same,inhibition,[19]; [22],-5.19%
same,inhibition,"[19]; single agent, at 5 µM",-1.41%
same,inhibition,[20]; at 0.5 µM,-1.5% (inactive)
same,inhibition,[20]; [37],-0.247%
same,inhibition,[20]; [38],-4.44%
same,inhibition,"[20]; single agent, at 0.05 µM",-8.36%
same,inhibition,"[20]; single agent, at 5 µM",2.43%
O=C(CCCCCCC(=O)Nc1ccccc1)NO,AC50,[1],3.72 µM (active)
same,AC50,[3],1.18 µM (active)
same,AC50,[4],0.833 µM (active)
same,AC50,[6],1.48 µM (active)
same,outcome,[7],inactive
same,SSMD,[8],-0.489
same,cell count,[8],6970
same,plate-normalised HSF1 focus index,[8],0.984 (inactive)
same,inhibition,[11]; at 0.5 µM,17.4% (inactive)
same,inhibition,[11]; [21],-3.43%
same,inhibition,[11]; [22],21.7%
same,inhibition,[11]; [23],83.1%
same,inhibition,[12]; at 0.5 µM,-45.6% (inactive)
same,inhibition,[12]; [24],-78.4%
same,inhibition,[12]; [25],-12.2%
same,inhibition,[13]; at 0.5 µM,22% (inactive)
same,inhibition,[13]; [26],21%
same,inhibition,[13]; [27],48.3%
same,inhibition,[14]; at 0.5 µM,14.7% (inactive)
same,inhibition,[14]; [28],-38.8%
same,inhibition,[14]; [29],-24.2%
same,inhibition,[15]; at 0.5 µM,-2.63% (inactive)
same,inhibition,[15]; [22],3.49%
same,inhibition,[15]; [23],79.7%
same,inhibition,[16]; [30],69.1%
same,inhibition,[16]; at 0.5 µM,9.38% (inactive)
same,inhibition,[16]; [31],84.7%
same,inhibition,[17]; at 0.5 µM,-0.71% (inactive)
same,inhibition,[17]; [32],-2.1%
same,inhibition,[17]; [33],-2.33%
same,inhibition,[18]; at 0.5 µM,10.3% (inactive)
same,inhibition,[18]; [34],36%
same,inhibition,"[18]; cisplatin combination, at 5 µM",98.4%
same,inhibition,[18]; [35],-23.4%
same,inhibition,"[18]; single agent, at 5 µM",87.4%
same,inhibition,[19]; at 0.5 µM,14.4% (inactive)
same,inhibition,"[19]; cisplatin combo, at 5 µM",93.4%
same,inhibition,[19]; [36],-14.3%
same,inhibition,[19]; [22],47.6%
same,inhibition,"[19]; single agent, at 5 µM",78.3%
same,inhibition,[20]; at 0.5 µM,74.5% (inactive)
same,inhibition,[20]; [37],65.9%
same,inhibition,[20]; [38],78.3%
same,inhibition,"[20]; single agent, at 0.05 µM",-34.3%
same,inhibition,"[20]; single agent, at 5 µM",88.9%
